# Experimental data published in PubChem BioAssay (NCI).
# The panel holds about 83,000 compounds, 20% with a hit somewhere; the sample as a whole holds those more often.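 Plates (96-well) were seeded with cells, treated with compound at one concentration, and incubated for 48 hours before percent growth was determined.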 Unmarked numbers belong to inactive results. Calls of active or inactive are those of the source. Rule for the calls: active = growth percent below 10; inactive = the rest.
# System: HL-60(TB) leukemia
# Experiment: NCI-60 one-dose screen, 48 h (100 = growth as untreated, 0 = no growth, -100 = all killed)
# Details: 10 µM unless noted
row,SMILES,growth
1,Oc1ccc(N=Cc2ccccc2)cc1,0.519% (active)
2,Cc1cc(C)c(NC(=O)c2sc3nc4c(cc3c2N)CN(Cc2ccccc2)CC4)c(C)c1,-10.3% (active)
3,O=C(CCCCCCCCC(=O)Nc1cccc(C2=NCCN2)c1)Nc1cccc(C2=NCCN2)c1,81.9%
4,Cc1[nH]cnc1/C=C1\SC(N2CCCCC2)=NC1=O,96.4%
5,O=c1[nH]c(=O)n(C2C[C@H](O)[C@@H](CO)O2)cc1C(F)(F)F (stereo not given in full),85.8%
6,CCN1C(=O)N(CC)C2C1NC(=S)N2/N=C/C=C/c1ccccc1 (stereo not given),-39.2% (active)
7,CC1C(=O)c2ccccc2CC1C(=O)O (stereo not given),99.7%
8,Cn1cc(-c2noc(C(=O)c3cn(C)c4ncc(Br)cc34)n2)c2ccccc21,103%
9,CCOC(=O)C#Cc1c(C(=O)OCC)nnn1Cc1ccc([N+](=O)[O-])cc1,55.4%
10,Cc1[nH]n(C(=O)c2ccncc2)c(=O)c1N=Nc1ccc(S(=O)(=O)Nc2ccncn2)cc1,91.3%
11,CN(C)C[C@@H]1CCn2cc(c3ccccc32)C2=C(C(=O)NC2=O)c2cn(c3ccccc23)CCO1,-23.5% (active)
12,Cc1ccc(-c2csc(N(C(=O)N3CCN(c4cc5c(cc4F)c(=O)c(C(=O)O)cn5C4CC4)CC3)c3ccccc3)n2)cc1,1.91% (active)
13,Cc1csc(Nc2nc(-c3ccc(Cl)cc3)nc(C(Cl)(Cl)Cl)n2)n1,69.3%
14,O=[N+]([O-])c1cc(C(F)(F)F)ccc1Sc1ccc(C(F)(F)F)cc1[N+](=O)[O-],8.05% (active)
15,Cc1cc2cccnc2c2ncccc12,-11.4% (active)
16,Cc1cc(C)on1,76.3%
17,O=C(O)CCCCCCCCCCN1C(=O)/C(=C2/C(=O)N(CC(=O)O)c3ccc(Br)cc32)SC1=S,9.25% (active)
18,COc1ccc(Cn2cc(C(=O)Nc3cccnc3Nc3ccccc3)nn2)cc1,104%
19,O=c1oc2ccc(F)cc2c(=O)n1-c1ccc(F)cc1F,16.7%
20,COc1ccc2nc(Cl)c(Cn3nnc(Cc4ccccc4)n3)cc2c1,56.6%

row,SMILES,growth
1,CO[C@H]1CC[C@@]2(C)C(=CC[C@H]3[C@@H]4C[C@H](O)C[C@@]4(C)CC[C@@H]32)C1,22.6%
2,Clc1ccc(-c2n[nH]c3c2Cc2ccccc2-3)cc1Cl,100%
3,Nc1ncnc2[nH]ncc12,3.02% (active)
4,CC1(C)C(=NO)C(C)(C)C1=NO,113%
5,CCOCCc1c(O)nc(SC)[nH]c1=O,93.3%
6,COc1cc(-c2nc(NC(C)=O)sc2-c2ccnc(NCCNS(=O)(=O)c3ccccc3)n2)ccc1Cl,-22.3% (active)
7,NS(=O)(=O)c1ccc(N2N=C(c3ccccc3)CCC2=O)cc1,64.2%
8,COc1ccccc1N1CCN(CC(O)COc2c(Br)c(Br)c(Br)c3c2OC(C)(C)C3)CC1 (stereo not given),10.3%
9,CC(C)n1nc(C#Cc2cccc(NC(=O)c3cccc(C(F)(F)F)c3)c2)c2c(N)ncnc21,-18.9% (active)
10,Cn1ccnc1C(=O)/C=C/c1ccc(CC(=O)NC2CCCCC2)cc1,68.1%
11,COC(=O)/C=C1/CCC2C3CCC4=CC(=O)C(Br)CC4(C)C3C(=O)CC12C (stereo not given),75.1%
12,COc1ccc(C(=O)COc2ccc(/C=C3\Oc4ccc(OC)cc4C3=O)cc2)cc1,94.1%
13,O=C(c1cnn2c1NC(c1ccc(F)cc1)C2)N1CCCCC1 (stereo not given),99.7%
14,COc1cc2c3c(c(=O)oc2cc1OS(=O)(=O)c1ccc(C(F)(F)F)cc1)CCCCC3,107%
15,C=C(COC(C)=O)[C@H]1CC/C(C)=C/CC/C(C)=C/CC[C@@]2(C)O[C@H]2C1,103%
16,COc1cc([C@@H]2c3cc4c(cc3[C@H](SC(=N)N)[C@H]3COC(=O)[C@H]23)OCO4)cc(OC)c1OC,-18.8% (active)
17,O=C1CC2c3cc(-c4cc5ccccc5o4)ccc3CCN2C(=O)N1c1ccccc1 (stereo not given),69.9%
18,O=C(/C=C/c1ccccc1)c1ccc2ccccc2c1,56.1%
19,COc1ccc(C(=O)c2sc3nc(C)cc(C)c3c2N)cc1OC,97.3%
20,CC(C)(C)c1ccc(OC(=O)Nc2ccccc2)cc1,95.9%
